An excerpt weighted towards active compounds, which were near 4.3% of everything screened.
HIF-2a block = blocks HIF-2a reporter activity; actives 0.72% (n = 360,000); inhibition, % at 18.8 µM; AID 624352; 786-0 RCC cells HIF-2a reporter, luciferase luminescence, overnight;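 active = inhibition of the luminescence signal of 40% or more relative to plate controls, in a single-dose primary screen at 18.75 µM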
MITF TRPM1 inh = MITF TRPM1 promoter inhibition in SK-MEL-5 cells; inhibition, % at 12.5 µM; AID 488899; actives 0.83% (n = 330,000); SK-MEL-5 TRPM1 promoter luciferase, 24 h;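 active = mean inhibition across replicates of 60% or more, whatever share of single replicates reaches that level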
Peg3 promoter = inhibitors of Peg3 promoter; inhibition, % at 20 µM; actives 1.7% (n = 360,000); AID 588405; HeLa PEG-Prom luciferase reporter, luminescence, overnight;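 active = inhibition of at least 50% at 20 µM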
KKLEB cytotox = reduces viability of KKLEB cystic fibrosis airway cells; activity change (cytotoxicity), % at 5 µM; KKLEB CF airway cells viability, ATPlite luminescence, overnight; active compounds read low; cells stimulated with P. aeruginosa culture filtrate; actives 0.36% (n = 360,000); AID 602141;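 active = corrected activity change at or below -50% at 5 µM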
CHOP inhibitor = CHOP inhibition in unfolded protein response; AID 2732; CHO-K1 CHOP-promoter luciferase, tunicamycin-induced, 15-18 h; inhibition, % at 10 µM; actives 3.8% (n = 220,000);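 active = compounds that reduced the stress-induced luciferase reporter signal by more than about 70% of percent inhibition, limit read from the data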;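 also: 0% = tunicamycin plus vehicle and 100% = wells without tunicamycin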
CF NFkB block = inhibitors of cystic fibrosis induced NF-kB | KKLEB NF-kB-GFP reporter, PAF-induced, GFP fluorescence overnight | inhibition, % at 5 µM | actives 0.86% (n = 360,000) | AID 588850;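 active = at least 50% inhibition at 5 µM, scaled per plate between neutral and stimulator controls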;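 also: PAF is a Pseudomonas aeruginosa culture filtrate used as stimulus; plate controls were PAF-stimulated DMSO wells for no effect and unstimulated DMSO wells for full effect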
Starred values were filed as active, the others as inactive; . = no result shown.

SMILES	HIF-2a block	MITF TRPM1 inh	Peg3 promoter	KKLEB cytotox	CHOP inhibitor	CF NFkB block
CCN(CC)CCNCc1ccc(-c2ccc(Cl)cc2)o1	2	-5	-8	-18	82*	15
CCN(CC(=O)Nc1ccc(OC)cc1)CC(=O)Nc1cccc(S(=O)(=O)N2CCOCC2)c1	-2	.	5	3	.	-20
CCOc1ccc(CN2CCN(CC(O)Cn3c4ccccc4c4ccccc43)CC2)cc1 (stereo unspecified)	14	0	-14	0	108*	-7
O=c1c2c(-c3cccs3)csc2ncn1/N=C/c1ccc(OC(F)F)cc1	5	-7	7	-37	77*	12
N#CC(=C(\N)Sc1ccccc1N)/C(C#N)=C(/N)Sc1ccccc1N	.	.	.	.	-11	.
Cc1cccc(CSc2nc3ccccc3c(=O)n2C)c1	5	18	5	-8	.	11
CCN1CCN(C(=O)c2c(-c3c(Cl)cccc3Cl)noc2C)CC1	1	7	4	0	.	12
O=C(O)CCC(CNS(=O)(=O)c1ccccc1)C(F)(F)F (stereo unspecified)	22	4	-1	0	-10	4
C#CCOCCOCCOCCNc1nc(N2CCN(C(=O)CCCCCCCCCCNC(=O)[C@H](CCCCN)n3cc(CCCC(=O)O)nn3)CC2)nc(N2CCN(C(=O)CCCCCCCCCCNC(=O)[C@H](CCCN=C(N)N)n3cc(C[C@@H](C)CC)nn3)CC2)n1	-21	30	-8	18	.	4
Cc1ccc(C(=O)Nc2ccccc2C(=O)N2CC3(C)CC2CC(C)(C)C3)cc1 (stereo unspecified)	11	8	29	-7	93*	-4
O=[N+]([O-])c1ccc(-c2nc(-c3cccs3)c(-c3cccs3)[nH]2)cc1	-14	4	43	-4	92*	2
Cc1c(NC(=O)N(C)c2ccccc2)c(=O)n(-c2ccccc2)n1C	15	8	22	6	.	-22
C=CCn1c(C)cc(C(=O)COC(=O)/C=C/c2c(C)nn(C3CCS(=O)(=O)C3)c2Cl)c1C (stereo unspecified)	-37	0	-27	-9	.	-1
O=S1(=O)CC(N2CC=CC2)CN1Cc1ccc(F)cc1 (stereo unspecified)	5	.	4	-2	.	-20
COC(=O)c1[nH]c2cc(OC)ccc2c1NC(=O)CN1CCN(c2cccc(C)c2)C(C)C1 (stereo unspecified)	10	16	40	-3	89*	12
Cc1nc2c(nc1C)C(=O)c1ccccc1C2=O	-5	105*	8	-13	.	61*
CCN1CCN(CCCNC(=O)Cn2nc(C)n3nc(-c4ccccc4)cc3c2=O)CC1	-5	-5	-3	13	.	3
COc1ccc(CC(=O)Nc2cc(S(=O)(=O)N3CCCCC3)ccc2OC(C)C)cc1OC	22	.	9	6	.	-6
CCCOc1ccc(/C=C2/C(=O)ON=C2C)cc1OCC	36	11	50*	-8	.	2
Cc1ccc(C(=O)c2oc3ccccc3c2NC(=O)c2cc(-c3cc(C)ccc3O)n[nH]2)cc1	-23	8	-10	5	71*	12
Cc1cc(C)cc(OCC(=O)Nc2ccccc2N2CCCCC2)c1	-12	-5	26	-2	86*	17
CCc1ccc(C2=NN(c3ccc(S(N)(=O)=O)cc3)C(c3ccc(F)cc3)C2)cc1 (stereo unspecified)	-22	-2	67*	-9	90*	-2
Cn1c(O)c(N=NC(=O)c2ccco2)c2ccccc21	-86	-2	-73	4	1	-59
C=CCN(C(=O)CNS(=O)(=O)c1ccccc1)C(C(=O)NCCOC)c1cccnc1 (stereo unspecified)	2	1	1	7	.	-14
OCC1(Cc2ccc(Cl)cc2)CCN(Cc2ccccc2F)CC1	15	0	-2	-2	12	14
SMILES	HIF-2a block	MITF TRPM1 inh	Peg3 promoter	KKLEB cytotox	CHOP inhibitor	CF NFkB block
Cc1ccc(N(CC(=O)N2CCCCCC2)S(C)(=O)=O)c(C)c1	11	.	3	15	.	6
O=C1C2C3C=CC(C4CC34)C2C(=O)N1/N=C/c1ccc([N+](=O)[O-])o1 (stereo unspecified)	-6	75*	23	-2	-81	4
O=C(COC(=O)c1cc(C(F)(F)F)cc(C(F)(F)F)c1)NCc1ccc(Cl)cc1	4	-2	9	-17	73*	-1
O=C1C2ON(c3ccccc3)C(c3ccccc3F)C2C(=O)N1c1ccccc1 (stereo unspecified)	14	5	10	13	80*	-13
Oc1ccc2ccccc2c1C=Nc1ccccc1-c1nc2ccccc2[nH]1	-99	-21	-85	-9	73*	9
CCOC(=O)Cc1csc(N/N=C/c2cccc([N+](=O)[O-])c2)n1	-32	-27	-39	6	.	-7
COc1ccc(-c2cc(C(F)F)n3ncc(C(=O)N4CCc5ccccc54)c3n2)cc1	10	22	26	-18	21	20
COc1cccc(C(=O)N2CCC2(C)C(=O)O)c1 (stereo unspecified)	8	.	-12	1	.	-22
CCn1c2c(c3cc(Br)ccc31)CCC/C2=N\O	14	-5	10	-7	90*	10
O=C(CSc1ccc(Br)cc1)Nc1ccc(N2CCOCC2)cc1	-15	6	-3	0	.	-6
COc1cc(N=c2ssnc2Cl)cc(OC)c1OC	23	18	11	9	94*	-12
O=C(Nc1ccc(Cl)cc1)C1C2CCC3C(CCC21)C3(Cl)Cl (stereo unspecified)	-35	-20	-19	-5	72*	4
COc1cccc(-c2cc(C(F)(F)F)nc(NCc3ccco3)n2)c1	-33	-6	4	2	71*	-4
COc1ccc(S(=O)(=O)N(C)C)cc1NC(=O)c1ccc(OCC2CCCO2)cc1 (stereo unspecified)	-1	.	7	-17	.	12
Cc1ccc(C)c(CC(=O)N2CCCCC2c2cc(C(=O)Nc3cccc(C#N)c3)no2)c1 (stereo unspecified)	8	.	19	-6	.	-22
O=C(CNc1cccc2ccccc12)N/N=C/c1ccc([N+](=O)[O-])o1	-68	75*	0	7	15	-19
COc1ccc(C(=O)NNC(=O)CCC(=O)NNC(=O)c2ccc(OC)cc2)cc1	2	-1	13	1	.	-3
Cc1cc(C)nc(NC(=NCCc2c[nH]c3ccccc23)NC(=O)Nc2ccccc2)n1	-4	-7	52*	-9	67	42
O=C(CNC(=O)c1cccc(F)c1)N/N=C/c1ccc([N+](=O)[O-])s1	1	71*	3	0	-1	5
COc1cccc2sc3cc(C#CC4(O)CCCCC4)ccc3c(=O)c12	-210	-64	89*	-27	.	13
Cc1ccc2nc(-c3ccc(NC(=O)CCN4C(=O)c5ccccc5C4=O)cc3)sc2c1	-187	-20	-90	-28	45	-5
COc1ccc([C@H]2C[C@@H](O)C[C@@H](CCn3cc(-c4ccccc4)nn3)O2)cc1	8	.	.	.	.	.
CCOC(=O)OCC(=O)C1(O)CCC2C3CCC4=CC(=O)CCC4(C)C3C(O)CC21C (stereo unspecified)	18	-30	-10	23	.	68*
